Results: PubChem BioAssay AID1159580 (chemical genetic matrix, 2015)
Several values for one entry are separate records, joined by “and”; a condition that tells them apart may be missing. Equal entries are not always repeated. About 2,000 (36%) of roughly 5,500 compounds were called active. Inconclusive results (about 18%) are left out. Rule as the data show it: active = normalized growth mostly below about 0.91 (no sharp cut-off); inconclusive = no clear call, values can overlap the other calls; inactive = mostly above about 0.92. This is one part of the list.

Assay: chemical genetic growth profiling, strain panel (AID 1159580);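 also: tested at 20 µM; growth read once vehicle control cultures reached saturation at 30 °C; 1 = growth at the plate median or of vehicle wells; lower values mean less growth of the strain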
Conditions: growth OD

Measured: normalized growth

CCN(CC)CCCC(C)Nc1ccnc2cc(Cl)ccc12 (stereo not drawn)
inactive: S. cerevisiae deletion strains, locus YJR075W, strain HOC1, active compounds read low 1.03 and 1.01 | S. cerevisiae deletion strains, locus YKL009W, strain mrt4, active compounds read low 1.03 | S. cerevisiae deletion strains, locus YKL068W, active compounds read low 1.01 | S. cerevisiae deletion strains, locus YKL085W, strain MDH1 (second series), active compounds read low 0.998 | S. cerevisiae deletion strains, locus YKL085W, strain MDH1, active compounds read low 0.998 | S. cerevisiae deletion strains, locus YKL160W, strain elf1, active compounds read low 1.03 | S. cerevisiae deletion strains, locus YKR001C, strain vps1, active compounds read low 1.01 | S. cerevisiae deletion strains, locus YKR026C, strain gcn3, active compounds read low 1.03 | S. cerevisiae deletion strains, locus YKR091W, strain srl3, active compounds read low 1.02 | S. cerevisiae deletion strains, locus YLL001W, strain dnm1, active compounds read low 1.02 | S. cerevisiae deletion strains, locus YLL026W, active compounds read low 1.01 | S. cerevisiae deletion strains, locus YLL041C, strain sdh2, active compounds read low 1.02 | S. cerevisiae deletion strains, locus YLR027C, strain aat2, active compounds read low 1.01 | S. cerevisiae deletion strains, locus YLR039C, strain RIC1, active compounds read low 1.04 | S. cerevisiae deletion strains, locus YLR058C, strain SHM2, active compounds read low 1.03 | S. cerevisiae deletion strains, locus YLR102C, strain apc9, active compounds read low 1 | S. cerevisiae deletion strains, locus YLR113W, strain HOG1, active compounds read low 0.947 | S. cerevisiae deletion strains, locus YLR221C, strain rsa3, active compounds read low 1.03 | S. cerevisiae deletion strains, locus YLR258W, strain gsy2, active compounds read low 1.01 | S. cerevisiae deletion strains, locus YLR262C, strain YPT6 (second series), active compounds read low 1.01 | S. cerevisiae deletion strains, locus YLR262C, strain YPT6, active compounds read low 1.01 | S. cerevisiae deletion strains, locus YLR268W, strain sec22, active compounds read low 0.998 | S. cerevisiae deletion strains, locus YLR320W, strain mms22, active compounds read low 1.01 | S. cerevisiae deletion strains, locus YLR330W, strain CHS5, active compounds read low 1.02 | S. cerevisiae deletion strains, locus YLR342W, strain FKS1 (second series), active compounds read low 1.03 | S. cerevisiae deletion strains, locus YLR342W, strain FKS1, active compounds read low 1.03 | S. cerevisiae deletion strains, locus YLR357W, strain rsc2, active compounds read low 1.05 | S. cerevisiae deletion strains, locus YLR370C, strain arc18, active compounds read low 1.02 | S. cerevisiae deletion strains, locus YLR371W, strain rom2, active compounds read low 1.02 | S. cerevisiae deletion strains, locus YLR384C, strain iki3, active compounds read low 1.03 | S. cerevisiae deletion strains, locus YLR418C, strain cdc73, active compounds read low 1.07 | S. cerevisiae deletion strains, locus YML016C, strain PPZ1, active compounds read low 1.01 | S. cerevisiae deletion strains, locus YML032C, strain rad52, active compounds read low 0.996 | S. cerevisiae deletion strains, locus YML120C, strain ndi1, active compounds read low 1.01 | S. cerevisiae deletion strains, locus YML124C, strain tub3, active compounds read low 1 | S. cerevisiae deletion strains, locus YMR058W, strain fet3, active compounds read low 1 | S. cerevisiae deletion strains, locus YMR078C, strain ctf18, active compounds read low 1.02 | S. cerevisiae deletion strains, locus YMR125W, strain sto1, active compounds read low 1.03 | S. cerevisiae deletion strains, locus YMR129W, active compounds read low 1.02 | S. cerevisiae deletion strains, locus YMR205C, strain PFK2, active compounds read low 1.04 | S. cerevisiae deletion strains, locus YMR223W, strain ubp8, active compounds read low 1.03 | S. cerevisiae deletion strains, locus YMR231W, strain pep5, active compounds read low 1.02 | S. cerevisiae deletion strains, locus YMR307W, strain GAS1, active compounds read low 1.04 | S. cerevisiae deletion strains, locus YNL067W, strain RPL9B, active compounds read low 1.03 | S. cerevisiae deletion strains, locus YNL071W, strain lat1, active compounds read low 1 | S. cerevisiae deletion strains, locus YNL128W, strain TEP1, active compounds read low 1.04 | S. cerevisiae deletion strains, locus YNL153C, strain GIM3, active compounds read low 1.04 | S. cerevisiae deletion strains, locus YNL175C, strain NOP13, active compounds read low 1.01 | S. cerevisiae deletion strains, locus YNL183C, strain NPR1, active compounds read low 0.918 | S. cerevisiae deletion strains, locus YNL197C, strain WHI3, active compounds read low 0.99 | S. cerevisiae deletion strains, locus YNL209W, strain ssb2, active compounds read low 1.01 | S. cerevisiae deletion strains, locus YNL224C, strain SQS1, active compounds read low 1 | S. cerevisiae deletion strains, locus YNL233W, strain BNI4, active compounds read low 1.03 | S. cerevisiae deletion strains, locus YNL248C, strain rpa49, active compounds read low 1.04 | S. cerevisiae deletion strains, locus YNL250W, strain rad50, active compounds read low 1.02 | S. cerevisiae deletion strains, locus YNL271C, strain bni1, active compounds read low 1.01 | S. cerevisiae deletion strains, locus YNL298W, strain CLA4, active compounds read low 1.01 | S. cerevisiae deletion strains, locus YNL307C, strain MCK1, active compounds read low 1.02 | S. cerevisiae deletion strains, locus YNL322C, strain KRE1 (second series), active compounds read low 1.05 | S. cerevisiae deletion strains, locus YNR049C, strain mso1, active compounds read low 1.02 | S. cerevisiae deletion strains, locus YNR052C, strain pop2, active compounds read low 1.01 | S. cerevisiae deletion strains, locus YOL006C, strain TOP1, active compounds read low 1.14 | S. cerevisiae deletion strains, locus YOL012C, strain htz1 2.16 | S. cerevisiae deletion strains, locus YOL147C, strain pex11, active compounds read low 1 | S. cerevisiae deletion strains, locus YOR001W, strain rrp6, active compounds read low 1.03 | S. cerevisiae deletion strains, locus YOR061W, strain CKA2, active compounds read low 1.01 | S. cerevisiae deletion strains, locus YOR069W, strain VPS5, active compounds read low 1.01 | S. cerevisiae deletion strains, locus YOR070C, strain gyp1, active compounds read low 1.02 | S. cerevisiae deletion strains, locus YOR080W, strain dia2, active compounds read low 1.06 | S. cerevisiae deletion strains, locus YOR083W, strain WHI5 (second series), active compounds read low 0.986 | S. cerevisiae deletion strains, locus YOR083W, strain WHI5, active compounds read low 1.02 | S. cerevisiae deletion strains, locus YOR106W, strain vam3, active compounds read low 1.03 | S. cerevisiae deletion strains, locus YOR136W, strain idh2, active compounds read low 1.01 | S. cerevisiae deletion strains, locus YOR144C, strain elg1, active compounds read low 0.993 | S. cerevisiae deletion strains, locus YOR184W, strain ser1, active compounds read low 1.03 | S. cerevisiae deletion strains, locus YOR231W, strain MKK1, active compounds read low 0.953 | S. cerevisiae deletion strains, locus YOR265W, strain rbl2, active compounds read low 1.02 | S. cerevisiae deletion strains, locus YOR270C, strain vph1, active compounds read low 1.01 | S. cerevisiae deletion strains, locus YOR290C, strain snf2, active compounds read low 1.01 | S. cerevisiae deletion strains, locus YOR316C, strain cot1, active compounds read low 1.01 | S. cerevisiae deletion strains, locus YPL051W, strain arl3, active compounds read low 1.02 | S. cerevisiae deletion strains, locus YPL055C, strain LGE1, active compounds read low 1.03 and 1.01 | S. cerevisiae deletion strains, locus YPL078C, strain atp4, active compounds read low 1.02 | S. cerevisiae deletion strains, locus YPL106C, strain sse1, active compounds read low 1.05 | S. cerevisiae deletion strains, locus YPL240C, strain hsp82, active compounds read low 1.02 | S. cerevisiae deletion strains, locus YPL241C, strain CIN2, active compounds read low 1.01 | S. cerevisiae deletion strains, locus YPL256C, strain CLN2, active compounds read low 0.945 | S. cerevisiae deletion strains, locus YPR119W, strain clb2, active compounds read low 1.01 | S. cerevisiae deletion strains, locus YPR141C, strain kar3, active compounds read low 1.01 | S. cerevisiae deletion strains, locus YPR163C, strain tif3, active compounds read low 0.999 | S. cerevisiae deletion strains, locus YPR167C, strain met16, active compounds read low 1.01 | S. cerevisiae deletion strains, strain wtn01, active compounds read low 1.03 | S. cerevisiae strains, strain wild type, active compounds read low 1.01
